Reference: PubChem BioAssay AID1159580 (chemical genetic matrix, 2015)
Values joined by “and” are separate entries in the source; they are usually repeats but may differ in a detail not shown here. Identical values can stand only once. The campaign covered roughly 5,500 compounds. About 2,000 (36%) were called active. Roughly 18% stayed inconclusive and do not appear here. Cut-off read from the data, not from the text of the source: active = normalized growth mostly below about 0.91 (no sharp cut-off); inconclusive = no clear call, values can overlap the other calls; inactive = mostly above about 0.92. The list shows a part of the results.

Test: chemical genetic growth profiling, strain panel (AID 1159580);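 note: tested at 20 µM; growth read once vehicle control cultures reached saturation at 30 °C; 1 = growth at the plate median or of vehicle wells; lower values mean less growth of the strain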
Conditions: S. cerevisiae deletion strains, growth OD

Measured: normalized growth

CC(CCc1ccccc1)NCC(O)c1ccc(O)c(C(N)=O)c1 (stereo not given)
inactive: locus YAL013W, strain DEP1, hits give low values 1 | locus YAL021C, strain ccr4, hits give low values 1 | locus YAL026C, strain drs2, hits give low values 1.01 | locus YAL030W, strain snc1, hits give low values 0.997 | locus YAL040C, strain CLN3, hits give low values 1.01 | locus YBL061C, strain skt5, hits give low values 1.01 | locus YBR009C, strain hhf1, hits give low values 1 | locus YBR021W, strain FUR4, hits give low values 1.01 | locus YBR023C, strain chs3, hits give low values 1.01 | locus YBR171W, strain sec66, hits give low values 1.01 | locus YBR229C, strain ROT2, hits give low values 1 | locus YBR231C, strain swc5, hits give low values 1.01 | locus YBR279W, strain paf1, hits give low values 1 | locus YCL011C, strain gbp2, hits give low values 1.01 | locus YCL016C, strain dcc1, hits give low values 1.01 | locus YCL029C, strain bik1, hits give low values 1.01 | locus YCL061C, strain MRC1 (second series), hits give low values 1.01 | locus YCL061C, strain MRC1, hits give low values 0.997 | locus YCL069W, strain vba3, hits give low values 1 | locus YCR088W, strain abp1, hits give low values 1.01 | locus YDL005C, strain med2, hits give low values 1.01 | locus YDL035C, strain GPR1, hits give low values 1.01 | locus YDL040C, strain nat1, hits give low values 1.01 | locus YDL074C, strain BRE1, hits give low values 0.977 | locus YDL101C, strain DUN1, hits give low values 1 | locus YDL134C, strain PPH21, hits give low values 1.02 | locus YDL185W, strain tfp1, hits give low values 1.01 | locus YDL192W, strain arf1, hits give low values 1.01 | locus YDR001C, strain nth1, hits give low values 1.01 | locus YDR069C, strain doa4, hits give low values 1.01 | locus YDR101C, strain arx1, hits give low values 0.999 | locus YDR137W, strain rgp1, hits give low values 1.01 | locus YDR150W, strain NUM1, hits give low values 1 | locus YDR159W, strain sac3, hits give low values 1.01 | locus YDR162C, strain NBP2, hits give low values 1.02 | locus YDR195W, strain ref2 1.01 | locus YDR297W, strain sur2, hits give low values 1.01 | locus YDR318W, strain mcm21, hits give low values 1.02 | locus YDR334W, strain swr1, hits give low values 0.99 | locus YDR335W, strain msn5, hits give low values 1 | locus YDR363W, strain ESC2, hits give low values 1 | locus YDR388W, hits give low values 1.02 | locus YDR392W, strain spt3, hits give low values 1 | locus YDR502C, strain sam2, hits give low values 1.01 | locus YEL003W, strain gim4, hits give low values 0.999 | locus YEL037C, strain rad23, hits give low values 1 | locus YEL061C, strain CIN8 (second series), hits give low values 1.01 | locus YEL061C, strain CIN8, hits give low values 0.997 | locus YER002W, strain NOP16, hits give low values 1.03 | locus YER015W, strain faa2, hits give low values 0.997 | locus YER016W, strain bim1, hits give low values 1 | locus YER110C, hits give low values 1.02 | locus YER111C, strain swi4, hits give low values 1.01 | locus YER155C, strain BEM2 (second series), hits give low values 1.01 | locus YER155C, strain BEM2, hits give low values 1 | locus YER167W, strain BCK2, hits give low values 1.02 | locus YFR010W, strain ubp6, hits give low values 1 | locus YGL078C, strain dbp3, hits give low values 1.01 | locus YGL086W, strain mad1, hits give low values 1.01 | locus YGL167C, strain pmr1, hits give low values 1 | locus YGL173C, strain kem1, hits give low values 1.01 | locus YGL227W, strain vid30, hits give low values 1.02 | locus YGL240W, strain doc1, hits give low values 1 | locus YGL248W, strain PDE1, hits give low values 0.992 | locus YGL253W, strain hxk2, hits give low values 1 | locus YGR078C, strain PAC10, hits give low values 0.985 | locus YGR135W, strain pre9, hits give low values 1.05 | locus YGR252W, strain gcn5, hits give low values 0.996 | locus YHR013C, strain ard1, hits give low values 1 | locus YHR027C, strain rpn1, hits give low values 1 | locus YHR030C, strain SLT2, hits give low values 1 and 1.02 | locus YHR079C, strain IRE1 (second series), hits give low values 1.02 | locus YHR079C, strain IRE1, hits give low values 1.04 | locus YHR094C, strain hxt1, hits give low values 1.02 | locus YHR129C, strain ARP1, hits give low values 1.01 | locus YHR142W, strain chs7, hits give low values 1.02 | locus YHR200W, strain rpn10, hits give low values 1.01 | locus YIL066C, strain RNR3, hits give low values 0.995 | locus YIL073C, strain SPO22, hits give low values 1.1 | locus YIL125W, strain kgd1, hits give low values 1.01 | locus YIR030C, strain dcg1, hits give low values 1.03 | locus YJL092W, strain hpr5, hits give low values 1.01 | locus YJL095W, strain BCK1 (second series), hits give low values 1.01 | locus YJL095W, strain BCK1, hits give low values 0.981 and 1.05 | locus YJL115W, strain asf1, hits give low values 1 | locus YJL129C, strain trk1, hits give low values 1 | locus YJL134W, strain LCB3, hits give low values 1 | locus YJL154C, strain vps35, hits give low values 1 | locus YJL164C, strain tpk1, hits give low values 0.996 | locus YJL166W, strain qcr8, hits give low values 1 | locus YJL168C, strain set2, hits give low values 1.01 | locus YJL187C, strain SWE1 (second series), hits give low values 0.983 | locus YJL187C, strain SWE1, hits give low values 1.01 | locus YJR043C, strain POL32, hits give low values 0.986 | locus YJR066W, strain TOR1, hits give low values 0.977
